Source: PubChem BioAssay
CYP2C9 act: increases human cytochrome P450 2C9 activity; P11712; recombinant CYP2C9, luciferin-H conversion, luminescence; hits give high values; factor 1 = untreated enzyme, 0 = blocked; activation factor at 5 µM; hit rate 1.4% among 96,000;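 active = activation factor of 2 or more for CYP2C9 at a 5 µM dose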
Cav32 inh: inhibitors of human Cav3.2 T-type calcium channel; O95180; Cav3.2-expressing cells, Fluo-4 calcium fluorescence FDSS; hits give low values; B-score at 10 µM; hit rate 4% among 100,000;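 active = single-dose well whose peak fluorescence ratio is a statistical outlier from its plate by either plate-standardised score or position-corrected B-score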
CYP2C19 inhib: blocks human cytochrome P450 2C19; CYP2C19 Supersomes, luciferin-H EGE luminescence, 30 min; hit rate 21% among 96,000; inhibition, % at 5 µM; AID 778;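 active = CYP2C19 inhibition above a set limit at 5 µM in the primary screen, cut at about 50% in these data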
Target sequence (P33261 whole entry, looked up): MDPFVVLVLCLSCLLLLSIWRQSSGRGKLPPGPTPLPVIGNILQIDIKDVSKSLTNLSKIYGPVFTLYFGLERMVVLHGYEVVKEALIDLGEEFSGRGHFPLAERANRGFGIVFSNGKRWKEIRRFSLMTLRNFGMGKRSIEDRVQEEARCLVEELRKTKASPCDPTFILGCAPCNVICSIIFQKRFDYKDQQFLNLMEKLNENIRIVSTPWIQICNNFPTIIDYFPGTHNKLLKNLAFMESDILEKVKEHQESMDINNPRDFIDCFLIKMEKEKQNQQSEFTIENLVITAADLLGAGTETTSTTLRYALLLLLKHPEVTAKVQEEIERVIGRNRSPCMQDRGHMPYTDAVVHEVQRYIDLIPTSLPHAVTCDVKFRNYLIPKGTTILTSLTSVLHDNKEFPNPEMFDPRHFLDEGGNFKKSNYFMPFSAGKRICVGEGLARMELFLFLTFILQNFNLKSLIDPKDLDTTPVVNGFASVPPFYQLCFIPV
CYP2C19 activ: increases human CYP2C19 enzyme activity; P33261; recombinant CYP2C19, luciferin-H EGE luminescence; hits give high values; 0 = fully inhibited enzyme, 1 = untreated enzyme; activation factor at 5 µM; 96,000 tested, under 10 active;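 active = activation factor of at least 2 at 5 µM in the primary screen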
CYP2C9 inh: human CYP2C9 inhibition. P11712. CYP2C9 Supersomes, luciferin-H conversion, luminescence. inhibition, % at 5 µM. hit rate 20% among 96,000. AID 777;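 active = blocking of liver enzyme CYP2C9 beyond about 50% at 5 µM, limit read from the data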
A number is an active result. In the library only some 27% were active in any assay of this set; here they are far more common.

Screening COc1cc(CNCc2ccccn2)ccc1OCc1c(Cl)cccc1Cl returned CYP2C9 act inactive, Cav32 inh inactive, CYP2C19 inhib 69, CYP2C19 activ inactive and CYP2C9 inh inactive.
For O=S(=O)(Nc1ccc(N2CCOCC2)cc1)c1cccs1 the results were CYP2C9 act inactive, Cav32 inh inactive, CYP2C19 inhib 90, CYP2C19 activ inactive and CYP2C9 inh inactive.
COCCNC(=O)CN(CCc1ccccc1)S(=O)(=O)c1ccc(OC)cc1 was read as CYP2C9 act inactive, Cav32 inh inactive, CYP2C19 inhib 60, CYP2C19 activ inactive and CYP2C9 inh inactive.
Screening CCOC(=O)c1ccc(NC(=O)CSc2nnc(-c3ccncc3)n2C)cc1 returned CYP2C9 act inactive, Cav32 inh inactive, CYP2C19 inhib 69, CYP2C19 activ inactive and CYP2C9 inh 73.
Screening O=C(NCCc1ccccc1)C1CCN(S(=O)(=O)c2ccc(-c3nn[nH]n3)cc2)CC1 returned CYP2C9 act inactive, Cav32 inh inactive, CYP2C19 inhib inactive, CYP2C19 activ inactive and CYP2C9 inh 83.1.
`Cc1cccc(OCC(=O)Nc2ccccc2N2CCN(C(=O)C(C)C)CC2)c1C` gave CYP2C9 act inactive, Cav32 inh -4.9, CYP2C19 inhib inactive, CYP2C19 activ inactive and CYP2C9 inh 56.
CC(C)(C)OC(=O)N1CCN(C(=O)OCC2c3ccccc3-c3ccccc32)CC1C(=O)O (stereo unspecified) was read as Cav32 inh inactive.
Screening Cc1cccc(CCNS(=O)(=O)c2ccc(S(=O)(=O)N3CCCCC3)cc2)c1 returned CYP2C9 act inactive, Cav32 inh inactive, CYP2C19 inhib inactive, CYP2C19 activ inactive and CYP2C9 inh inactive.
O=C(c1ccc(N2CCOCC2)cc1)c1cccs1 was read as CYP2C9 act inactive, Cav32 inh inactive, CYP2C19 inhib inactive, CYP2C19 activ inactive and CYP2C9 inh inactive.
O=C1c2ccccc2C(=O)N1CCCC(=O)N1CCc2ccccc21 was read as CYP2C9 act inactive, CYP2C19 inhib inactive, CYP2C19 activ inactive and CYP2C9 inh inactive.
`COC(=O)c1nc(-c2ccc(C)cc2)oc1N(C)C` gave CYP2C9 act 2.4, Cav32 inh inactive, CYP2C19 inhib inactive, CYP2C19 activ inactive and CYP2C9 inh inactive.
For Nc1nonc1C(=O)NCCNCc1cc(Br)ccc1OCc1ccccc1F the results were CYP2C9 act inactive, Cav32 inh -6.9, CYP2C19 inhib 57, CYP2C19 activ inactive and CYP2C9 inh inactive.
For Cc1cc(NC(=O)c2cccc(COc3ccc(Br)cc3)c2)no1 the results were CYP2C9 act inactive, Cav32 inh inactive, CYP2C19 inhib inactive, CYP2C19 activ inactive and CYP2C9 inh inactive.
For c1ccc(CN2CCN(c3ncnc4c3[nH]c3ccccc34)CC2)cc1 the results were CYP2C9 act inactive, Cav32 inh inactive, CYP2C19 inhib 54, CYP2C19 activ inactive and CYP2C9 inh 55.
Screening CCc1cccc(CC)c1-n1c(SCn2nnc3ccccc3c2=O)nnc1-c1cccnc1 returned CYP2C9 act inactive, Cav32 inh -5.28, CYP2C19 inhib 96.2, CYP2C19 activ inactive and CYP2C9 inh 93.3.
CCn1c(=O)cc(SCC(=O)N2CCN(c3ccccc3F)CC2)c2ccccc21 was read as CYP2C9 act 2.2, Cav32 inh inactive, CYP2C19 inhib inactive, CYP2C19 activ inactive and CYP2C9 inh inactive.
Screening CCCCCNC(=O)C(C)Sc1ccc(Cl)cc1 (stereo unspecified) returned CYP2C9 act inactive, Cav32 inh inactive, CYP2C19 inhib inactive, CYP2C19 activ inactive and CYP2C9 inh inactive.
CCOc1c2ccc(C(=O)NCCCCc3ccccc3)cc2nn1CC was read as CYP2C9 act inactive, Cav32 inh inactive, CYP2C19 inhib inactive, CYP2C19 activ inactive and CYP2C9 inh inactive.
CCOC(=O)c1nc2cc3n(c(CC(C)C)c-2c1C)CC(C)=C3C was read as Cav32 inh inactive.
Cc1cc(C)n2nc(SCc3nc4ccccc4[nH]3)nc2n1 was read as CYP2C9 act inactive, Cav32 inh inactive, CYP2C19 inhib 71, CYP2C19 activ inactive and CYP2C9 inh inactive.
`CN(C)S(=O)(=O)c1cccc(NC(=O)COC(=O)CCc2nc3ccccc3s2)c1` gave CYP2C9 act inactive, Cav32 inh inactive, CYP2C19 inhib inactive, CYP2C19 activ inactive and CYP2C9 inh inactive.
For COc1cccc(C(=O)Oc2cc3c4c(c2)C(C)=CC(C)(C)N4C(=O)C3=O)c1 the results were CYP2C9 act inactive, Cav32 inh inactive, CYP2C19 inhib inactive, CYP2C19 activ inactive and CYP2C9 inh inactive.
Screening COCCn1c(SCC(=O)Nc2ccc(Cl)cn2)nc2ccccc21 returned CYP2C9 act inactive, Cav32 inh inactive, CYP2C19 inhib 90, CYP2C19 activ inactive and CYP2C9 inh inactive.
Screening CC(C)c1cc(-c2cc(-c3ccccc3)on2)nc(NC2CCCC2)n1 returned Cav32 inh inactive.
For Fc1ccccc1N1CC(c2ccccc2)C(c2cccs2)=N1 (stereo unspecified) the results were CYP2C9 act inactive, Cav32 inh inactive, CYP2C19 inhib inactive, CYP2C19 activ inactive and CYP2C9 inh 60.
CC(Cc1cccs1)NC(=O)Nc1ccccc1 (stereo unspecified) was read as CYP2C9 act inactive, Cav32 inh inactive, CYP2C19 inhib 89, CYP2C19 activ inactive and CYP2C9 inh 57.
COC(=O)c1cc(Br)c(=O)n(-c2ccc(OC)cc2)c1 was read as CYP2C9 act inactive, Cav32 inh inactive, CYP2C19 inhib 55.4, CYP2C19 activ inactive and CYP2C9 inh inactive.
Cn1c(=O)oc2cc(S(=O)(=O)N3CCCC(C(=O)Nc4ccc5c(c4)OCCO5)C3)ccc21 (stereo unspecified) was read as CYP2C9 act inactive, CYP2C19 inhib inactive, CYP2C19 activ inactive and CYP2C9 inh inactive.
Screening CCCCCCN(C(=O)CCCCCN1C(=O)NC(c2ccc(-c3ccccc3)cc2)C(C(=O)OCc2ccccc2)=C1C)C(C(=O)NCCCC)c1ccc(O)cc1 (stereo unspecified) returned Cav32 inh inactive.
Screening Cc1[nH]c(C)c2c(=O)n(-c3ccccc3)ncc12 returned CYP2C9 act inactive, Cav32 inh inactive, CYP2C19 inhib inactive, CYP2C19 activ inactive and CYP2C9 inh inactive.
Screening CCOC(=O)CN(C(=O)CSc1nnc(CNc2ccc(F)cc2)o1)c1ccccc1 returned CYP2C9 act inactive, Cav32 inh inactive, CYP2C19 inhib 59, CYP2C19 activ inactive and CYP2C9 inh 78.
For c1ccc(C(c2nnnn2Cc2ccco2)N2CCN(C3CCCC3)CC2)cc1 (stereo unspecified) the results were CYP2C9 act inactive, Cav32 inh inactive, CYP2C19 inhib inactive, CYP2C19 activ inactive and CYP2C9 inh inactive.
For Cc1ccccc1CN1CCN(CC2CC3C=CC2C3)CC1 (stereo unspecified) the results were CYP2C9 act inactive, Cav32 inh inactive, CYP2C19 inhib 61.0, CYP2C19 activ inactive and CYP2C9 inh inactive.
`Cc1ccc2[nH]c3c(c2c1)CN(C(=O)CN1CCCc2ccccc21)CC3` gave CYP2C9 act inactive, Cav32 inh inactive, CYP2C19 inhib inactive, CYP2C19 activ inactive and CYP2C9 inh inactive.
O=C(NNC(=O)c1ccc(O)cc1O)c1ccc(Cl)cc1 was read as CYP2C9 act 2, Cav32 inh inactive, CYP2C19 inhib inactive, CYP2C19 activ inactive and CYP2C9 inh inactive.
For CCN(CC)CCCN1C(=O)c2oc3ccccc3c(=O)c2C1c1cccs1 (stereo unspecified) the results were CYP2C9 act inactive, Cav32 inh inactive, CYP2C19 inhib inactive, CYP2C19 activ inactive and CYP2C9 inh inactive.
Screening O=C(CN1CCCCC1)Nc1ccc(S(=O)(=O)N2CCOCC2)cc1 returned CYP2C9 act inactive, Cav32 inh inactive, CYP2C19 inhib inactive, CYP2C19 activ inactive and CYP2C9 inh inactive.
